The whole screen tested about 5,500 compounds, of which about 2,000 (36%) were called active. Roughly 18% stayed inconclusive and do not appear here. No stated cut-off is given here; in the data, active means normalized growth mostly below about 0.91 (no sharp cut-off); inconclusive means no clear call, values can overlap the other calls; inactive means mostly above about 0.92. This is one part of the list.
Experiment: chemical genetic growth profiling, strain panel (AID 1159580);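 further: tested at 20 µM; growth read once vehicle control cultures reached saturation at 30 °C; 1 = growth at the plate median or of vehicle wells; lower values mean less growth of the strain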
Settings: growth OD

Measured: normalized growth

CC(=O)NC1SCCC1=O (stereo not drawn)
inactive: S. cerevisiae deletion strains, locus YAL021C, strain ccr4, active compounds read low 1.01 | S. cerevisiae deletion strains, locus YAL026C, strain drs2, active compounds read low 0.983 | S. cerevisiae deletion strains, locus YAL030W, strain snc1, active compounds read low 0.975 | S. cerevisiae deletion strains, locus YBL061C, strain skt5, active compounds read low 0.985 | S. cerevisiae deletion strains, locus YBR009C, strain hhf1, active compounds read low 0.971 | S. cerevisiae deletion strains, locus YBR021W, strain FUR4, active compounds read low 1.02 | S. cerevisiae deletion strains, locus YBR023C, strain chs3, active compounds read low 0.977 | S. cerevisiae deletion strains, locus YBR171W, strain sec66, active compounds read low 0.998 | S. cerevisiae deletion strains, locus YBR229C, strain ROT2, active compounds read low 1.01 | S. cerevisiae deletion strains, locus YBR231C, strain swc5, active compounds read low 0.996 | S. cerevisiae deletion strains, locus YBR279W, strain paf1, active compounds read low 0.99 | S. cerevisiae deletion strains, locus YCL011C, strain gbp2, active compounds read low 0.974 | S. cerevisiae deletion strains, locus YCL016C, strain dcc1, active compounds read low 0.99 | S. cerevisiae deletion strains, locus YCL029C, strain bik1, active compounds read low 1.02 | S. cerevisiae deletion strains, locus YCL061C, strain MRC1, active compounds read low 1 | S. cerevisiae deletion strains, locus YCL069W, strain vba3, active compounds read low 0.981 | S. cerevisiae deletion strains, locus YCR088W, strain abp1, active compounds read low 0.984 | S. cerevisiae deletion strains, locus YDL005C, strain med2, active compounds read low 1.01 | S. cerevisiae deletion strains, locus YDL035C, strain GPR1, active compounds read low 1.03 | S. cerevisiae deletion strains, locus YDL040C, strain nat1, active compounds read low 0.992 | S. cerevisiae deletion strains, locus YDL074C, strain BRE1, active compounds read low 0.994 | S. cerevisiae deletion strains, locus YDL101C, strain DUN1, active compounds read low 1.01 | S. cerevisiae deletion strains, locus YDL134C, strain PPH21, active compounds read low 1.03 | S. cerevisiae deletion strains, locus YDL185W, strain tfp1, active compounds read low 1.01 | S. cerevisiae deletion strains, locus YDL192W, strain arf1, active compounds read low 1.01 | S. cerevisiae deletion strains, locus YDR001C, strain nth1, active compounds read low 0.986 | S. cerevisiae deletion strains, locus YDR069C, strain doa4, active compounds read low 0.977 | S. cerevisiae deletion strains, locus YDR101C, strain arx1, active compounds read low 0.982 | S. cerevisiae deletion strains, locus YDR137W, strain rgp1, active compounds read low 1.01 | S. cerevisiae deletion strains, locus YDR159W, strain sac3, active compounds read low 0.945 | S. cerevisiae deletion strains, locus YDR162C, strain NBP2, active compounds read low 1.02 | S. cerevisiae deletion strains, locus YDR195W, strain ref2 0.97 | S. cerevisiae deletion strains, locus YDR297W, strain sur2, active compounds read low 0.985 | S. cerevisiae deletion strains, locus YDR318W, strain mcm21, active compounds read low 1.02 | S. cerevisiae deletion strains, locus YDR334W, strain swr1, active compounds read low 0.982 | S. cerevisiae deletion strains, locus YDR335W, strain msn5, active compounds read low 0.99 | S. cerevisiae deletion strains, locus YDR388W, active compounds read low 1.02 | S. cerevisiae deletion strains, locus YDR392W, strain spt3, active compounds read low 0.889 | S. cerevisiae deletion strains, locus YDR502C, strain sam2, active compounds read low 0.999 | S. cerevisiae deletion strains, locus YEL003W, strain gim4, active compounds read low 0.976 | S. cerevisiae deletion strains, locus YEL037C, strain rad23, active compounds read low 0.975 | S. cerevisiae deletion strains, locus YEL061C, strain CIN8 (second series), active compounds read low 0.981 | S. cerevisiae deletion strains, locus YEL061C, strain CIN8, active compounds read low 1 | S. cerevisiae deletion strains, locus YER015W, strain faa2, active compounds read low 1.01 | S. cerevisiae deletion strains, locus YER016W, strain bim1, active compounds read low 0.982 | S. cerevisiae deletion strains, locus YER110C, active compounds read low 1.02 | S. cerevisiae deletion strains, locus YER111C, strain swi4, active compounds read low 0.977 | S. cerevisiae deletion strains, locus YER155C, strain BEM2 (second series), active compounds read low 0.958 | S. cerevisiae deletion strains, locus YER155C, strain BEM2, active compounds read low 1.01 | S. cerevisiae deletion strains, locus YER167W, strain BCK2, active compounds read low 1.02 | S. cerevisiae deletion strains, locus YFR010W, strain ubp6, active compounds read low 0.983 | S. cerevisiae deletion strains, locus YGL078C, strain dbp3, active compounds read low 1 | S. cerevisiae deletion strains, locus YGL086W, strain mad1, active compounds read low 0.999 | S. cerevisiae deletion strains, locus YGL167C, strain pmr1, active compounds read low 0.977 | S. cerevisiae deletion strains, locus YGL173C, strain kem1, active compounds read low 0.974 | S. cerevisiae deletion strains, locus YGL227W, strain vid30, active compounds read low 0.986 | S. cerevisiae deletion strains, locus YGL240W, strain doc1, active compounds read low 0.988 | S. cerevisiae deletion strains, locus YGL248W, strain PDE1, active compounds read low 0.999 | S. cerevisiae deletion strains, locus YGL253W, strain hxk2, active compounds read low 0.989 | S. cerevisiae deletion strains, locus YGR135W, strain pre9, active compounds read low 1.05 | S. cerevisiae deletion strains, locus YGR252W, strain gcn5, active compounds read low 1 | S. cerevisiae deletion strains, locus YHR013C, strain ard1, active compounds read low 0.943 | S. cerevisiae deletion strains, locus YHR027C, strain rpn1, active compounds read low 1 | S. cerevisiae deletion strains, locus YHR030C, strain SLT2, active compounds read low 1 | S. cerevisiae deletion strains, locus YHR079C, strain IRE1 (second series), active compounds read low 1 | S. cerevisiae deletion strains, locus YHR094C, strain hxt1, active compounds read low 1.02 | S. cerevisiae deletion strains, locus YHR129C, strain ARP1, active compounds read low 1.01 | S. cerevisiae deletion strains, locus YHR142W, strain chs7, active compounds read low 1.02 | S. cerevisiae deletion strains, locus YHR200W, strain rpn10, active compounds read low 1.02 | S. cerevisiae deletion strains, locus YIL066C, strain RNR3, active compounds read low 0.998 | S. cerevisiae deletion strains, locus YIL073C, strain SPO22, active compounds read low 1.04 | S. cerevisiae deletion strains, locus YIL125W, strain kgd1, active compounds read low 1.01 | S. cerevisiae deletion strains, locus YIR030C, strain dcg1, active compounds read low 1.01 | S. cerevisiae deletion strains, locus YJL092W, strain hpr5, active compounds read low 0.995 | S. cerevisiae deletion strains, locus YJL095W, strain BCK1 (second series), active compounds read low 1 | S. cerevisiae deletion strains, locus YJL095W, strain BCK1, active compounds read low 0.994 | S. cerevisiae deletion strains, locus YJL115W, strain asf1, active compounds read low 0.979 | S. cerevisiae deletion strains, locus YJL129C, strain trk1, active compounds read low 1 | S. cerevisiae deletion strains, locus YJL134W, strain LCB3, active compounds read low 1.01 | S. cerevisiae deletion strains, locus YJL154C, strain vps35, active compounds read low 0.975 | S. cerevisiae deletion strains, locus YJL164C, strain tpk1, active compounds read low 1.01 | S. cerevisiae deletion strains, locus YJL166W, strain qcr8, active compounds read low 0.995 | S. cerevisiae deletion strains, locus YJL168C, strain set2, active compounds read low 1.02 | S. cerevisiae deletion strains, locus YJL187C, strain SWE1 (second series), active compounds read low 0.989 | S. cerevisiae deletion strains, locus YJL187C, strain SWE1, active compounds read low 0.992 | S. cerevisiae deletion strains, locus YJR043C, strain POL32, active compounds read low 1 | S. cerevisiae deletion strains, locus YKL009W, strain mrt4, active compounds read low 0.999 | S. cerevisiae deletion strains, locus YKL068W, active compounds read low 1 | S. cerevisiae deletion strains, locus YKL085W, strain MDH1 (second series), active compounds read low 1.01 | S. cerevisiae deletion strains, locus YKL085W, strain MDH1, active compounds read low 1.01 | S. cerevisiae deletion strains, locus YKL160W, strain elf1, active compounds read low 1.04 | S. cerevisiae deletion strains, locus YKL190W, strain CNB1, active compounds read low 0.998 | S. cerevisiae deletion strains, locus YKR001C, strain vps1, active compounds read low 1.01 | S. cerevisiae deletion strains, locus YKR026C, strain gcn3, active compounds read low 0.977 | S. cerevisiae deletion strains, locus YKR091W, strain srl3, active compounds read low 0.99 | S. cerevisiae deletion strains, locus YLL001W, strain dnm1, active compounds read low 1.02 | S. cerevisiae deletion strains, locus YLL026W, active compounds read low 1 | S. cerevisiae deletion strains, locus YLL041C, strain sdh2, active compounds read low 0.997 | S. cerevisiae deletion strains, locus YLR027C, strain aat2, active compounds read low 1 | S. cerevisiae deletion strains, locus YLR039C, strain RIC1, active compounds read low 1.01 | S. cerevisiae deletion strains, locus YLR058C, strain SHM2, active compounds read low 1.01 | S. cerevisiae deletion strains, locus YLR102C, strain apc9, active compounds read low 1.01 | S. cerevisiae deletion strains, locus YLR221C, strain rsa3, active compounds read low 1.01 | S. cerevisiae deletion strains, locus YLR258W, strain gsy2, active compounds read low 0.985 | S. cerevisiae deletion strains, locus YLR262C, strain YPT6 (second series), active compounds read low 0.99 | S. cerevisiae deletion strains, locus YLR262C, strain YPT6, active compounds read low 1 | S. cerevisiae deletion strains, locus YLR268W, strain sec22, active compounds read low 1 | S. cerevisiae deletion strains, locus YLR320W, strain mms22, active compounds read low 0.999 | S. cerevisiae deletion strains, locus YLR330W, strain CHS5, active compounds read low 1.01 | S. cerevisiae deletion strains, locus YLR342W, strain FKS1 (second series), active compounds read low 1.07 | S. cerevisiae deletion strains, locus YLR342W, strain FKS1, active compounds read low 0.979 | S. cerevisiae deletion strains, locus YLR357W, strain rsc2, active compounds read low 0.991 | S. cerevisiae deletion strains, locus YLR370C, strain arc18, active compounds read low 0.992 | S. cerevisiae deletion strains, locus YLR371W, strain rom2, active compounds read low 1.01 | S. cerevisiae deletion strains, locus YLR384C, strain iki3, active compounds read low 0.979 | S. cerevisiae deletion strains, locus YLR418C, strain cdc73, active compounds read low 1.02 | S. cerevisiae deletion strains, locus YML016C, strain PPZ1, active compounds read low 0.998 | S. cerevisiae deletion strains, locus YML032C, strain rad52, active compounds read low 0.995 | S. cerevisiae deletion strains, locus YML120C, strain ndi1, active compounds read low 0.985 | S. cerevisiae deletion strains, locus YML124C, strain tub3, active compounds read low 1.01 | S. cerevisiae deletion strains, locus YMR058W, strain fet3, active compounds read low 0.989 | S. cerevisiae deletion strains, locus YMR078C, strain ctf18, active compounds read low 1.01 | S. cerevisiae deletion strains, locus YMR125W, strain sto1, active compounds read low 0.959 | S. cerevisiae deletion strains, locus YMR129W, active compounds read low 0.995 | S. cerevisiae deletion strains, locus YMR205C, strain PFK2, active compounds read low 0.969 | S. cerevisiae deletion strains, locus YMR223W, strain ubp8, active compounds read low 1.03 | S. cerevisiae deletion strains, locus YMR231W, strain pep5, active compounds read low 0.976 | S. cerevisiae deletion strains, locus YMR307W, strain GAS1, active compounds read low 0.996 | S. cerevisiae deletion strains, locus YNL067W, strain RPL9B, active compounds read low 0.987 | S. cerevisiae deletion strains, locus YNL071W, strain lat1, active compounds read low 0.984 | S. cerevisiae deletion strains, locus YNL209W, strain ssb2, active compounds read low 0.979 | S. cerevisiae deletion strains, locus YNL233W, strain BNI4, active compounds read low 0.984 | S. cerevisiae deletion strains, locus YNL248C, strain rpa49, active compounds read low 1.01 | S. cerevisiae deletion strains, locus YNL250W, strain rad50, active compounds read low 1.04 | S. cerevisiae deletion strains, locus YNL271C, strain bni1, active compounds read low 1.01 | S. cerevisiae deletion strains, locus YNL298W, strain CLA4, active compounds read low 1.01 | S. cerevisiae deletion strains, locus YNL307C, strain MCK1, active compounds read low 1.02 | S. cerevisiae deletion strains, locus YNL322C, strain KRE1 (second series), active compounds read low 0.989 | S. cerevisiae deletion strains, locus YNR049C, strain mso1, active compounds read low 0.975 | S. cerevisiae deletion strains, locus YNR052C, strain pop2, active compounds read low 1.01 | S. cerevisiae deletion strains, locus YOL006C, strain TOP1, active compounds read low 0.961 | S. cerevisiae deletion strains, locus YOL012C, strain htz1 1.01 | S. cerevisiae deletion strains, locus YOL147C, strain pex11, active compounds read low 1.01 | S. cerevisiae deletion strains, locus YOR001W, strain rrp6, active compounds read low 1.01 | S. cerevisiae deletion strains, locus YOR061W, strain CKA2, active compounds read low 1.01 | S. cerevisiae deletion strains, locus YOR069W, strain VPS5, active compounds read low 1 | S. cerevisiae deletion strains, locus YOR070C, strain gyp1, active compounds read low 0.986 | S. cerevisiae deletion strains, locus YOR080W, strain dia2, active compounds read low 0.987 | S. cerevisiae deletion strains, locus YOR083W, strain WHI5, active compounds read low 1.05 | S. cerevisiae deletion strains, locus YOR106W, strain vam3, active compounds read low 1.01 | S. cerevisiae deletion strains, locus YOR136W, strain idh2, active compounds read low 1 | S. cerevisiae deletion strains, locus YOR144C, strain elg1, active compounds read low 1 | S. cerevisiae deletion strains, locus YOR184W, strain ser1, active compounds read low 1.03 | S. cerevisiae deletion strains, locus YOR265W, strain rbl2, active compounds read low 0.997 | S. cerevisiae deletion strains, locus YOR270C, strain vph1, active compounds read low 0.973 | S. cerevisiae deletion strains, locus YOR290C, strain snf2, active compounds read low 0.919 | S. cerevisiae deletion strains, locus YOR316C, strain cot1, active compounds read low 1.01 | S. cerevisiae deletion strains, locus YPL051W, strain arl3, active compounds read low 1.01 | S. cerevisiae deletion strains, locus YPL055C, strain LGE1, active compounds read low 0.93 | S. cerevisiae deletion strains, locus YPL078C, strain atp4, active compounds read low 1.01 | S. cerevisiae deletion strains, locus YPL106C, strain sse1, active compounds read low 0.978 | S. cerevisiae deletion strains, locus YPL240C, strain hsp82, active compounds read low 0.994 | S. cerevisiae deletion strains, locus YPR119W, strain clb2, active compounds read low 1.01 | S. cerevisiae deletion strains, locus YPR141C, strain kar3, active compounds read low 1 | S. cerevisiae deletion strains, locus YPR163C, strain tif3, active compounds read low 1.02 | S. cerevisiae deletion strains, locus YPR167C, strain met16, active compounds read low 1.01 | S. cerevisiae deletion strains, strain wtn01, active compounds read low 1.01 | S. cerevisiae strains, strain wild type, active compounds read low 1.01

— PubChem BioAssay AID1159580 (chemical genetic matrix, 2015)
